Measured values taken from PubChem BioAssay (EPA / NIEHS).
Calls of active or inactive are those of the source. How the source made its calls: active means hit-call score of the fitted dose curve at least 0.9, where 1 is the maximum; inactive means score below 0.9.

Key:
[1] = molecular target: Transcription factor E2F1 (Homo sapiens) (UniProt Q01094); assay: ATG_E2F_CIS: Attagene CIS-FACTORIAL HepG2 Assay for human E2F Transcription Factor 1 (AID 2282935); conditions: HepG2 Attagene cis-reporter, E2F reporter RNA transcripts; actives raise or lower the signal
In short: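 Transient MRTU transfection of HepG2; 24 h compound exposure; RNA → oligo(dT) RT → PCR → FAM label → HpaI cut → CE fluorescence. Gain/loss of signal fit against DMSO.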

[2] = ATG_E_Box_CIS: Attagene CIS-FACTORIAL HepG2 Assay for human Enhancer Box (E-box) (AID 2282936); conditions: HepG2 E-box cis-reporter transcription, actives raise or lower the signal
In short: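 Transiently transfected HepG2, endogenous TF-driven reporters, 24 h dosing. Readout: RT-PCR plus capillary electrophoresis of fluorescent reporter fragments. Gain or loss of signal fitted bidirectionally against DMSO baseline.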

[3] = ATG_EGR_CIS: Attagene CIS-FACTORIAL HepG2 Assay for human Early Growth Response 1 (EGR1) (AID 2282938); conditions: HepG2 Attagene CIS-FACTORIAL EGR reporter mRNA; actives raise or lower the signal
In short: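 Fluorescent capillary-electrophoresis signal of reporter cDNA fragments serves as read-out. HepG2 cells bear transiently transfected cis-promoter reporter units and are exposed 24 h; gain- or loss-of-signal is fitted against DMSO.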

[4] = ATG_M_19_CIS: Attagene CIS-FACTORIAL HepG2 Assay for M19 Transcription Factor (Internal Marker) (AID 2282939); conditions: HepG2 Attagene CIS-FACTORIAL M19 internal marker reporter; actives raise or lower the signal
In short: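 Internal marker readout, fitted in both directions against DMSO, from HepG2 cells carrying transfected cis-element reporter constructs; RT-PCR and capillary electrophoresis of reporter mRNA after 24 h exposure.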

[5] = ATG_ERE_CIS: Attagene CIS-FACTORIAL HepG2 Assay for Estrogen Response Element (ERE) (AID 2282940); conditions: HepG2 ERE cis-reporter, Attagene RNA transcript; actives raise or lower the signal
In short: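 After 24 h compound treatment, RNA from transfected HepG2 cells was reverse-transcribed, reporter cDNA PCR-amplified, FAM-labelled, HpaI-cut and resolved by capillary electrophoresis. ERE-driven cis reporter transcripts reflect endogenous factors; gain or loss scored against DMSO.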

[6] = ATG_Ets_CIS: Attagene CIS-FACTORIAL HepG2 Assay for human Erythroblast Transformation Specific (ETS) (AID 2282941); conditions: HepG2 ETS cis-reporter transcription, actives raise or lower the signal
In short: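 RT-PCR/capillary electrophoresis fluorescence read-out of reporter mRNA; HepG2 transient multi-reporter transfection; 24 h compound exposure; gain or loss of signal fitted bidirectionally relative to DMSO.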

[7] = molecular target: Hepatocyte nuclear factor 3-beta (Homo sapiens) (UniProt Q9Y261); assay: ATG_FoxA2_CIS: Attagene CIS-FACTORIAL HepG2 Assay for human Forkhead box A2 (FOXA2) (AID 2282942); conditions: HepG2 cis-reporter transcription factor activity, 24 h; actives raise or lower the signal
In short: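 Fluorescence signal of reporter cDNA fragments, separated by capillary electrophoresis, reflects endogenous transcription factor activity in transfected HepG2 after 24 h. Both increases and decreases fitted against DMSO.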

[8] = ATG_FoxO_CIS: Attagene CIS-FACTORIAL HepG2 Assay for human Forkhead box O (FoxO) (AID 2282943); conditions: HepG2 Attagene cis-reporter, FoxO element, mRNA; actives raise or lower the signal
In short: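 Read-out: fluorescence of 6-FAM-labelled reporter cDNA fragments resolved by capillary electrophoresis. Transiently transfected HepG2 cells were dosed for 24 h; activity fitted in both directions relative to DMSO controls.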

[9] = ATG_GATA_CIS: Attagene CIS-FACTORIAL HepG2 Assay for human GATA Binding Protein (AID 2282944); conditions: HepG2 GATA cis-element reporter, Attagene multiplex mRNA; actives raise or lower the signal
In short: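 Reporter transcripts from a GATA cis-regulated unit, among multiplexed reporters in transfected HepG2 cells, were measured by RT-PCR with capillary electrophoresis after 24 h dosing. Induction or loss scored relative to DMSO.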

[10] = ATG_GLI_CIS: Attagene CIS-FACTORIAL HepG2 Assay for human Zinc Finger Protein GLI1 (AID 2282945); conditions: HepG2, Attagene cis-factorial reporter mRNA, GLI element; actives raise or lower the signal
In short: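 Transiently transfected HepG2 cells report endogenous transcription factor activity via cis-element-driven reporter units. After 24 h compound exposure, reporter mRNA was measured by RT-PCR with capillary electrophoresis; bidirectional fitting against DMSO baseline.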

[11] = ATG_GRE_CIS: Attagene CIS-FACTORIAL HepG2 Assay for human Glucocorticoid Response Elements (GRE) (AID 2282947); conditions: HepG2 GRE cis-reporter, Attagene multiplex mRNA; actives raise or lower the signal
In short: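 Read-out: fluorescent reporter-transcript fragments separated by capillary electrophoresis after RT-PCR. Transiently transfected HepG2 cells carrying cis-element-driven reporter units were dosed for 24 h; gain or loss of signal fitted against DMSO control.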

[12] = ATG_ISRE_CIS: Attagene CIS-FACTORIAL HepG2 Assay for human Interferon Regulatory Factor 1 (IRF1) binding to an Interferon-Stimulated Response Element (ISRE) (AID 2282948); conditions: HepG2 ISRE cis-reporter (Attagene), mRNA transcription readout; actives raise or lower the signal
In short: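 Read-out: fluorescent RT-PCR products resolved by capillary electrophoresis, reporting endogenous transcription factor activity via ISRE-driven reporter mRNA in transfected HepG2 cells dosed for 24 h; gain or loss fitted relative to DMSO.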

[13] = ATG_M_32_CIS: Attagene CIS-FACTORIAL HepG2 Assay for M32 Transcription Factor (Internal Marker) (AID 2282949); conditions: HepG2 Attagene cis-factorial M32 reporter, mRNA; actives raise or lower the signal;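 further: background control marker of the multiplexed CIS panel rather than a real target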
In short: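 Transient MRTU transfection of HepG2; 24 h compound treatment; TriZol RNA, oligo(dT) RT, reporter PCR, 6-FAM primer extension, HpaI cut, CE. Gain/loss of signal vs DMSO.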

[14] = ATG_M_06_CIS: Attagene CIS-FACTORIAL HepG2 Assay for M06 Transcription Factor (Internal Marker) (AID 2282950); conditions: HepG2 Attagene CIS-FACTORIAL M06 internal marker reporter; actives raise or lower the signal
In short: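 Serves as a background control readout. Transfected HepG2 exposed to compounds for 24 h, then reporter transcripts quantified by fluorescent RT-PCR and capillary electrophoresis. Both directions fitted against DMSO baseline.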

[15] = molecular target: Hypoxia-inducible factor 1-alpha (Homo sapiens) (UniProt Q16665); assay: ATG_HIF1a_CIS: Attagene CIS-FACTORIAL HepG2 Assay for human Hypoxia Inducible Factor 1 (HIF1A) (AID 2282951); conditions: HepG2 Attagene cis-factorial HIF1a reporter transcription; actives raise or lower the signal
In short: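 Endogenous-TF cis reporter readout, human HepG2 cells, 24 h incubation; mRNA detected via RT-PCR and capillary electrophoresis fluorescence; DMSO-normalised bidirectional fitting.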

[16] = molecular target: Heat shock factor protein 1 (Homo sapiens) (UniProt Q00613); assay: ATG_HSE_CIS: Attagene CIS-FACTORIAL HepG2 Assay for human Heat Shock Transcription Factor 1 (HSE) (AID 2282953); conditions: HepG2 HSE cis-reporter, Attagene RNA transcription; actives raise or lower the signal
In short: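 Endogenous transcription factor activity in transiently transfected HepG2, read as reporter mRNA by RT-PCR with fluorescent capillary electrophoresis after 24 h. Gain or loss of signal fitted versus DMSO baseline.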

[17] = ATG_MRE_CIS: Attagene CIS-FACTORIAL HepG2 Assay for human Metal Responsive Element (MRE) (AID 2282954); conditions: HepG2 MRE cis-reporter transcription, Attagene multiplex; actives raise or lower the signal
In short: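 RT-PCR/capillary electrophoresis readout of reporter mRNA, 24 h post-dosing, in HepG2 cells transfected with multiplexed cis-regulated reporter constructs. Gain or loss of signal fitted bidirectionally against DMSO baseline.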

[18] = molecular target: Bile acid receptor (Homo sapiens) (UniProt Q96RI1); assay: ATG_IR1_CIS: Attagene CIS-FACTORIAL HepG2 Assay for human Nuclear Receptor Subfamily 1 Group H Member 4 (NR1H4), IR1 submotif (AID 2282946); conditions: IR1 reporter transcription, actives raise or lower the signal
In short: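 Fluorescence of capillary-separated, HpaI-digested RT-PCR reporter products gave IR1-element mRNA induction in HepG2 cells 24 h after dosing. Endogenous transcription factors drove the cis-regulated reporters; activity was fitted bidirectionally against DMSO.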

[19] = molecular target: Hepatocyte nuclear factor 6 (Homo sapiens) (UniProt Q9UBC0); assay: ATG_HNF6_CIS: Attagene CIS-FACTORIAL HepG2 Assay for human Hepatocyte Nuclear Factor 6 (HNF6) (AID 2282952); conditions: HepG2 Attagene cis-factorial HNF6 reporter transcription; actives raise or lower the signal
In short: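 Readout: fluorescent reporter-transcript fragments resolved by capillary electrophoresis after RT-PCR, reflecting endogenous factor activity in transfected HepG2. Exposure 24 h. Gain or loss of signal fitted bidirectionally against DMSO.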

Measured: AC50

Chain of Transcription factor E2F1 (Homo sapiens) (Q01094 whole entry, looked up): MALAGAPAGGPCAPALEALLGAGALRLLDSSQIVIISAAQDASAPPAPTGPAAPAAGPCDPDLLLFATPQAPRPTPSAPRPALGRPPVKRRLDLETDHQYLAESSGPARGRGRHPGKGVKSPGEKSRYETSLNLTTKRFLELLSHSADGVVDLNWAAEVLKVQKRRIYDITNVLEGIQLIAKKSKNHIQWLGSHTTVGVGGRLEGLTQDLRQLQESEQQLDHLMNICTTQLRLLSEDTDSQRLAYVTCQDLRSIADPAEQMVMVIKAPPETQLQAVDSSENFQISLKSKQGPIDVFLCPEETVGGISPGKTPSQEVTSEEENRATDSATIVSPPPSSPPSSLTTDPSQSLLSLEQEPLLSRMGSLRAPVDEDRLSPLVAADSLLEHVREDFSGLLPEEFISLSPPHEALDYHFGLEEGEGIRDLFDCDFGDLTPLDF
Chain of Hypoxia-inducible factor 1-alpha (Homo sapiens) (Q16665 whole entry, looked up): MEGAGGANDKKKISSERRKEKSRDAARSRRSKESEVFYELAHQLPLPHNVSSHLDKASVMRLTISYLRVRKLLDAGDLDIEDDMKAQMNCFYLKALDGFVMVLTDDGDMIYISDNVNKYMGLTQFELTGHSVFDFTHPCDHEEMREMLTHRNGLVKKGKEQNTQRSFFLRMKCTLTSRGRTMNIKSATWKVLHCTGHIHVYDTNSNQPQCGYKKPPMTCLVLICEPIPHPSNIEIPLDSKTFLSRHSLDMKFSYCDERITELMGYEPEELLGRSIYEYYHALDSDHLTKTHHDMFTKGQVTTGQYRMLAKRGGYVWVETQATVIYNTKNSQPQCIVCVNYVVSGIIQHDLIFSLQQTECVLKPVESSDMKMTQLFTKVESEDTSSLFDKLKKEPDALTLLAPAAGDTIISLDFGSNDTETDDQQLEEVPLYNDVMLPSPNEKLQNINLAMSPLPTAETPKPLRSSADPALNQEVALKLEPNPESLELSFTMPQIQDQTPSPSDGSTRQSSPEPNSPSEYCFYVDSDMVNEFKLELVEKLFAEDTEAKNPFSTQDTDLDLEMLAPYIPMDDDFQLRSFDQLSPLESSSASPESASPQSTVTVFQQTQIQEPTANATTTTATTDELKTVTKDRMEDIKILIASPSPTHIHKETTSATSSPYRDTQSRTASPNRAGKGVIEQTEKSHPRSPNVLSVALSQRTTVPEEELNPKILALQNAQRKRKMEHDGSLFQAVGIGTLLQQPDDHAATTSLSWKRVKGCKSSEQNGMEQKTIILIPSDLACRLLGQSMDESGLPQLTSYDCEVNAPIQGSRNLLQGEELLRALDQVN
Chain of Hepatocyte nuclear factor 3-beta (Homo sapiens) (Q9Y261 whole entry, looked up, the tested form may be a part): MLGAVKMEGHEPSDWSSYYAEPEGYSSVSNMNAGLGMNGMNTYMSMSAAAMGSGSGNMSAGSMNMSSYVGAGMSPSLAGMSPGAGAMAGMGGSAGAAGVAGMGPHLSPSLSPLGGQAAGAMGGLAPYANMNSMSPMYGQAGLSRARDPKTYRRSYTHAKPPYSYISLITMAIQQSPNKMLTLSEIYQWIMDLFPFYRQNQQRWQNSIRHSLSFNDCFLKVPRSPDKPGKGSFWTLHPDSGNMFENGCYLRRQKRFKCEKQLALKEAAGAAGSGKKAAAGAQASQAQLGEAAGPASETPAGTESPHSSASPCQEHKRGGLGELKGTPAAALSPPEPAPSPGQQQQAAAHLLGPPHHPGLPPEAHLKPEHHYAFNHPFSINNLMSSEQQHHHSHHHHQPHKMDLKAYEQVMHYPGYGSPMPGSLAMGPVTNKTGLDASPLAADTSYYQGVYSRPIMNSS
Chain of Hepatocyte nuclear factor 6 (Homo sapiens) (Q9UBC0 whole entry, looked up, the tested form may be a part): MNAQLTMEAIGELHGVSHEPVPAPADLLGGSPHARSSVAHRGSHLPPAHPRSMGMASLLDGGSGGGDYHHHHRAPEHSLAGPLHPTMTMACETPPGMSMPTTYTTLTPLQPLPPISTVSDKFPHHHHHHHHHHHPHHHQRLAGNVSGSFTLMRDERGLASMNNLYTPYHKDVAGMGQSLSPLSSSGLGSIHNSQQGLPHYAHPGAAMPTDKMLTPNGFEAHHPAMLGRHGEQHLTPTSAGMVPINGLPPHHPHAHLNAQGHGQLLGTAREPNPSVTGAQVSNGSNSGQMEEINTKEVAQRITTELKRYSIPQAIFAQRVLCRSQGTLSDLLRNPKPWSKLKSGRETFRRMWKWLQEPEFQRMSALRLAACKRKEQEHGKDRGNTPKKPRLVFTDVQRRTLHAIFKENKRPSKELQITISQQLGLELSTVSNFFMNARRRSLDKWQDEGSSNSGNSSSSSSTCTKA
Chain of Bile acid receptor (Homo sapiens) (Q96RI1 whole entry, looked up): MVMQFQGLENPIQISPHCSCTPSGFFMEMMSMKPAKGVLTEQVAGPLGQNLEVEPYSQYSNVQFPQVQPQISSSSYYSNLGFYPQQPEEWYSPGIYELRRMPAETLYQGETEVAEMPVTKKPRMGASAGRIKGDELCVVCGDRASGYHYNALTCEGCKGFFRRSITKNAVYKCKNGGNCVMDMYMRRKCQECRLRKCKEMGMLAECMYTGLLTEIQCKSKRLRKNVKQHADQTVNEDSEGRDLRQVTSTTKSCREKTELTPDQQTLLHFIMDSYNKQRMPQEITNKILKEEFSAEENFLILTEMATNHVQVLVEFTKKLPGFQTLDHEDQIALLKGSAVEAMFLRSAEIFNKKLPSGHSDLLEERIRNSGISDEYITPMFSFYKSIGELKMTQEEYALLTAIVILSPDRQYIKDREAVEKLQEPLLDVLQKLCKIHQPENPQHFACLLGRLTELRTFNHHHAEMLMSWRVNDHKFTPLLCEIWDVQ
Chain of Heat shock factor protein 1 (Homo sapiens) (Q00613 whole entry, looked up): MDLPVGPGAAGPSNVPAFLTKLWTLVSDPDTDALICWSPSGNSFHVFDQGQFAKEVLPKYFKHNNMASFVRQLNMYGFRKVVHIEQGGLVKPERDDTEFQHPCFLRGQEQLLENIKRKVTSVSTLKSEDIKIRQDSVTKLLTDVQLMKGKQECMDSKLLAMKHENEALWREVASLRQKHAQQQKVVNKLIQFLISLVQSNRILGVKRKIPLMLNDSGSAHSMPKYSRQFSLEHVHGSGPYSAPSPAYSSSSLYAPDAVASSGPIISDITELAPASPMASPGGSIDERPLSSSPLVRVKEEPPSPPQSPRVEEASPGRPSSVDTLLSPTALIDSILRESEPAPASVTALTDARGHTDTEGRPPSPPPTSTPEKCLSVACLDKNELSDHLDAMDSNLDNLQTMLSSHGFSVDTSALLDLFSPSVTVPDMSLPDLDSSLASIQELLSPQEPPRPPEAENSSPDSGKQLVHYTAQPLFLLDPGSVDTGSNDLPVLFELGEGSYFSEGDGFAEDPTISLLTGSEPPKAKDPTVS

c1ccc(OP(Oc2ccccc2)Oc2ccccc2)cc1
active: [5] 72.9 µM
not listed: [18] | [19]
inactive: all other assays above

O=c1ssc(Cl)c1Cl
active: [6] 52.1 µM | [10] 59.1 µM | [18] 58.3 µM | [12] 48.6 µM | [17] 49.6 µM
not listed: [3] | [5] | [16]
inactive: all other assays above

CCC(C)(C)c1ccc(O)cc1
active: [1] 52.4 µM | [5] 2.25 µM | [18] 33.4 µM | [15] 33.4 µM
not listed: [16]
inactive: all other assays above
